The campaign covered roughly 320,000 compounds. About 1,300 (0.41%) were called active. The sample holds actives, similar compounds and a random draw of the others, so the mix is not that of the screen. Unmarked numbers belong to inactive results.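 Rule for the calls: active = percent inhibition above the average of all tested compounds plus 3 SD, set per screening campaign (cut at about 16% in these data); inactive = the rest.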

For 25 compounds, inhibition results are on record in PubChem BioAssay AID434962 (The Scripps Research Institute Molecular Screening Center, 2010).

Chain of Insulin-degrading enzyme (Homo sapiens) (P14735 whole entry, looked up): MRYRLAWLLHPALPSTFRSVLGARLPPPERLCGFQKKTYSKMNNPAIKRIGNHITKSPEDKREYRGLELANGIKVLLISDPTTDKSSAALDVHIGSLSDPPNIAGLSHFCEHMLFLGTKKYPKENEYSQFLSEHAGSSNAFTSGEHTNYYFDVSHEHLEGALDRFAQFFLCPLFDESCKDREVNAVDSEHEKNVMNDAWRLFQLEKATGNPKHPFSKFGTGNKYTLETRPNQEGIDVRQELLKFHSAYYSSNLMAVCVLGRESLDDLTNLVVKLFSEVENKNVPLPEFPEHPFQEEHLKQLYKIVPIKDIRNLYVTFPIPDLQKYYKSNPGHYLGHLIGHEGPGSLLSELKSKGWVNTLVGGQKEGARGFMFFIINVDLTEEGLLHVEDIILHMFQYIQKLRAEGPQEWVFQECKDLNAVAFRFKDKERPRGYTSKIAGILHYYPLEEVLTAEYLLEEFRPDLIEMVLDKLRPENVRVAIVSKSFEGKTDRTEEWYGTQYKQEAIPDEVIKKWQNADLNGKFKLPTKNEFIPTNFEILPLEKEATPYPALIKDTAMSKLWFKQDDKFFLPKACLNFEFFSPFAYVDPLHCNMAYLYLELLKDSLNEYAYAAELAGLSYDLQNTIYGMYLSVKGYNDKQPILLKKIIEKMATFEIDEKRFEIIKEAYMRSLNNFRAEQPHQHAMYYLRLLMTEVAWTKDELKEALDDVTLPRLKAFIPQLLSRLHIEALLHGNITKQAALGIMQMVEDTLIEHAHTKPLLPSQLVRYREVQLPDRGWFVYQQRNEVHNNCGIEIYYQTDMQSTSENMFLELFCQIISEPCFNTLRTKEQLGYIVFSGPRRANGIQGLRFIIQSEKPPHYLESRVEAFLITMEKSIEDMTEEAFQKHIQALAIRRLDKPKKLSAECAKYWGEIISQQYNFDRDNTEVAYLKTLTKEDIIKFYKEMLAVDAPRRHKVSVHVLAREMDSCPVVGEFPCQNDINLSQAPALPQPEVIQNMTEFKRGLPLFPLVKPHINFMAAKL

The assay addresses Insulin-degrading enzyme (Homo sapiens) (UniProt P14735). The experiment in a line: cellular IDE Abeta-cleavage inhibition – fluorescence polarization, HEK cells, FAbetaB substrate, primary screen (AID 434962).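 Note: IDE supplied by intact live HEK cells; FP after avidin binding of uncleaved biotin substrate so inhibition keeps polarization high; 0% = DMSO wells and 100% = 60 µM reference IDE inhibitor Ii1.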 The settings on record: at 5.59 µM, hits give high values.
Broadly, the inhibition is the change of the read-out against control, counted positive when it falls. Take `N#C/C(=C\c1ccc(O)c(O)c1)C(=O)NCc1ccccc1`: the inhibition was 30.2% (active). `CCN(CC)c1ccc2cc(C(N)=O)/c(=N\NC(=O)c3ccncc3)oc2c1`: the inhibition was 64.9% (active). Regarding `Cc1cccc(-n2c(Cc3cc(=O)[nH]c(=O)[nH]3)nnc2SC(C)C)c1`, the inhibition was 6.03%. `COc1ccc(-c2onc3ccc(C(C)=O)cc23)cc1`: the inhibition was -1.49%.

With `O=C(O)c1ccccc1C(=O)NC1=NN(c2ccccc2)CC1`, the inhibition is -0.6%. In the case of `CCN1/C(=C/c2ccc3ccc(C)cc3[n+]2CC)Sc2ccccc21`, the inhibition was 31.9% (active). On to `CCCCN(C1CCS(=O)(=O)C1)S(=O)(=O)c1ccc(C(C)C)cc1` (stereo not given), for which the inhibition was 5.43%. Consider `CCOc1cc2c(Cl)ncnc2c(OCC)c1OCC`, for which the inhibition was 17.1% (active). Regarding `Cc1ccc(C)c(NS(=O)(=O)c2ccc(OCC(=O)NCc3cccnc3)cc2)c1`, the inhibition is 4.06%. For the compound `COc1cccc(CNC(=O)C2CCCN(c3ncnc4c3nc3n4CCCCC3)C2)c1` (stereo not given), the inhibition is 8.69%.

With `CCC(C)N(C(=O)COC(=O)c1nc(Cl)ccc1Cl)C1CCS(=O)(=O)C1` (stereo not given), the inhibition is 1.33%. With `CC(C)(C)C(=O)Nc1ccc(C(=O)N/N=C/c2ccccc2OC(=O)c2ccc(Cl)cc2Cl)cc1`, the inhibition was -0.07%.

Take `CN1/C(=c2/s/c(=C3/C(=O)N(c4ccccc4)NC3=Nc3ccccc3)n(C)c2=O)C(C)(C)c2ccccc21`: the inhibition is 27% (active). The result for `O=C(Cn1[nH]c(=O)c2ccccc2c1=O)Nc1cccc(-c2nnc3n2CCCCC3)c1` reads 7.74%; that for `COc1ccc(/C=C2\SC(=S)N(CCC(=O)Nc3cccc(C(=O)O)c3)C2=O)cc1OC`, 1.95%; that for `COc1ccccc1N(CC(=O)Nc1ccc(C(F)(F)F)cc1)S(C)(=O)=O`, -2.79%. Turning to `CC(C)COc1ccc(C(=O)NNC(=O)CCC(=O)c2cccs2)cc1`, the inhibition is -2.82%. Take `CC(OC(=O)c1ccc2noc(-c3ccccc3)c2c1)C(N)=O` (stereo not given): the inhibition is 8.12%. With `CN1C(=O)/C(=C/C=C2\SCCN2C)OC1=S`, the inhibition was 25.2% (active).

As for `N#C/C(=C(/O)COc1cccc2ccccc12)c1nc2ccccc2[nH]1`, the inhibition is -1.21%.

Turning to `Cc1cccn2c(=O)c(/C=C(\C#N)C(N)=O)c(N3CCCCCC3)nc12`, the inhibition is 15.9%. Turning to `N#CCc1ccc(OC(=O)c2cccnc2)cc1`, the inhibition was -4.29%.

Consider `CCOc1ccc(N(CC(=O)NCCOc2ccccc2OC)S(=O)(=O)c2ccccc2)cc1`, for which the inhibition was 4.02%. For `O=C(Nc1ccccc1)N1CCN(C2c3ccccc3-c3ccccc32)CC1`, the inhibition is 0.11%. Consider `O=C(OCC(=O)N1CCCCC1)c1ccc(OC(F)(F)F)cc1`, for which the inhibition is 7.21%.
